High-throughput results as filed in PubChem BioAssay.
HCV inh = blocks hepatitis C virus. Huh7.5.1 HCVcc-Cre infection, luciferase reporter, 44 h. hit rate 3.4% among 340,000. Potency, µM (series often up to 41.8 µM), most hits filed as inhibitors
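Cells (1,000/well) were plated 4 h before compound, then infected with HCVcc-Cre virus (~0.5 moi). After 44 h further culture, infection was read as luciferase luminescence following a 15 min substrate incubation at room temperature.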
Lassa entry inh = Lassa virus entry inhibition. Lassa virus pseudotype entry inhibition, cell reporter. hit rate 1.2% among 300,000. Potency, µM (titrated, usually from 37.9 µM), usual class: inhibitors. AID 540256; calls by dose curve; tested in HEK293 cells; note: nearly all actives have a fitted effect of over 50% in size
FMDV inh = foot and mouth disease virus antiviral activity; FMDV antiviral cell-based qHTS; Potency, µM (doses to about 57.9 µM), hits mostly inhibitors; hit rate 1.2% among 410,000; AID 1159524; calls by dose curve; tested in HEK293T cells; note: read-out not given here; nearly all actives have a fitted effect of over 45% in size
HCMV inh = blocks human cytomegalovirus replication; HFF cells, HCMV-luciferase reporter, 72 h; hits give low values; activity change, negative = inhibition, % at 57.5 µM; hit rate 4.5% among 410,000; AID 1259415; in the data active = activity change below about -60%; inconclusive = no clear call, values can overlap the other calls; inactive = above about -39%
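Two-dose cell screen: HFF monolayers treated with compounds and infected with luciferase-expressing HCMV at 1 PFU/cell, 72 h at 37C, then lysed for luciferase measurement.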
MARV entry inh = inhibitors of Marburg virus binding or cell entry. Marburg virus pseudotyped entry inhibition, cell reporter. Potency, µM (top dose mostly 37.8 µM), usual class: inhibitors. hit rate 1.8% among 300,000; calls by dose curve; tested in HEK293 cells
FBPA Giardia inh = Giardia lamblia aldolase inhibition. purified Giardia FBPA. Potency, µM (doses to about 59.6 µM), usual class: inhibitors. hit rate 0.71% among 290,000. AID 2451; note: nearly all actives have a fitted effect of over 55% in size
Target sequence (A8B2U2 whole entry, looked up): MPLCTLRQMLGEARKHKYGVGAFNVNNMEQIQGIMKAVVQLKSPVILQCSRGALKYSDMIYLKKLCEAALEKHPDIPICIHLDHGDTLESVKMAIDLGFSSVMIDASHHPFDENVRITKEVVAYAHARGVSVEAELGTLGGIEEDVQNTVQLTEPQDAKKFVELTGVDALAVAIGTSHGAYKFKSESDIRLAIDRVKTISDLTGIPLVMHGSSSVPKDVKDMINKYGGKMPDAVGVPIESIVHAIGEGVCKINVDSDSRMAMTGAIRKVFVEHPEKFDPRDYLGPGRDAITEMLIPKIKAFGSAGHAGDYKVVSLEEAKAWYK
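40 nM FBPA preincubated 10 min at RT with compound (up to 57.5 uM final), then substrate plus GAPDH/TPI/NAD/arsenate coupling and diaphorase/resazurin added. Fluorescence read after 20 min at RT, 525/598 nm.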
Numbers stand for hits; – = inactive; ? = inconclusive; · = no result shown; ! = not active in a repeat; [ ] = another dose, or the depositor's remark. Compounds with a hit are over-represented: about 8.3% of the library has one in this group of screens. Unless noted, calls come from the whole dose curve; as a rule, active = well fitted curve in the direction sought with a large enough effect; inconclusive = small, poorly fitted or top-dose-only effect, or another doubt; inactive = no such curve, though single readings can be large; an effect the other way counts as inactive or inconclusive.

SMILES	HCV inh	Lassa entry inh	FMDV inh	HCMV inh	MARV entry inh	FBPA Giardia inh
CCOC(=O)C1(Cc2cccc(OC)c2)CCN(Cc2ccc(OC)c(OC)c2)CC1	11µM	?	–	–	4.5µM	–
N#Cc1ccccc1S(=O)(=O)N1CCCC(c2nc3c(nnn3Cc3cccc(Cl)c3)c(=O)[nH]2)C1 (stereo unspecified)	·	–	–	?	–	·
CCOc1ccc(NC(=O)c2cccc(OC(=S)N3CCOCC3)c2)cc1	–	–	–	-67.8	–	–
CC(=O)c1ccc(N2CCN(S(=O)(=O)c3cc(-c4noc(C)n4)ccc3C)CC2)cc1	·	–	?	–	·	·
Cc1ccc(CNC(=O)C(=O)Nc2c3c(nn2-c2ccc(F)cc2)CSC3)cc1	·	–	–	–	·	·
COc1ccccc1Oc1ccc(Oc2ccccc2OC)cc1	–	?	–	–	10µM	–
Cc1ccc(C)c(-n2nnnc2Sc2nc([N+](=O)[O-])nn2C)c1	–	–	–	-70	?	–
CCc1ccc(NC(=O)C2CCCN(S(=O)(=O)c3cnc[nH]3)C2)cc1 (stereo unspecified)	–	·	–	·	·	–
OCC1=C[C@@H](O)[C@@H]2C=CO[C@@H](OC3O[C@H](CO)[C@@H](O)[C@H](O)[C@H]3O)[C@H]12 (stereo partly specified)	·	·	·	·	·	–
COc1ccc(C(C(=O)NC2CCCCC2)N(C(=O)c2snc(C(N)=O)c2N)c2ccc(OC)cc2OC)cc1 (stereo unspecified)	8.9µM	?	–	?	?	–
COc1ccc(-c2nnc(NC(=O)c3ccc([N+](=O)[O-])o3)o2)c(OC)c1	?	–	–	-94.0	–	?
CCOC(=O)C1=C(c2ccccc2)c2ccccc2N(S(=O)(=O)C(F)(F)F)C1C(=O)OCC (stereo unspecified)	2.8µM	·	–	–	·	·
CC(=O)C[C@H](O)CC(=O)[C@H]1OC(=O)CC/C=C\Cc2ccccc21	–	·	–	-61	·	·
Cc1nn(C)c(C)c1-c1cccc2c1CCC(N(C)C)C2 (stereo unspecified)	·	·	·	·	·	–
CCC[C@H]1[C@@H](NS(=O)(=O)c2ccc3ccccc3c2)CC[C@@]23CCCN2C(=O)CCC[C@@H]13	·	·	·	–	·	·
Oc1ccc(-c2cnc(-c3ccc(O)cc3)nc2)cc1	–	3.16µM	?	–	1.12µM	–
N#Cc1c2ccc(OCC(N)=O)cc2n2ccccc12	12.6µM	·	–	–	·	?
COc1ccc(-c2noc(C3CC(=O)N(c4ccc5c(c4)OCCO5)C3)n2)c(OC)c1 (stereo unspecified)	·	?	–	–	·	·
Cc1sc2ncn(CC(=O)NCCCC(=O)Nc3ccc(C(C)C)cc3)c(=O)c2c1C	–	?	–	-75.9	?	–
Cc1cc(NC(=O)CSc2nnc(-c3ccccc3)c(-c3ccccc3)n2)no1	?	?	?	-62.1	?	–
Cc1cccc(COc2ccc(/C(O)=C3\C(=O)C(=O)N(CCN(C)C)[C@H]3c3ccncc3)cc2)c1	·	·	·	·	–	·
O=C(N/N=C/c1cccnc1)c1ccccc1	–	·	–	?	·	–
COC(=O)c1ccc(CNC(=O)COC(=O)c2ccc(N(C)C)cc2)cc1	–	?	?	-66	?	–
O=C(C1CCCCC1)N1CC(=O)N2[C@H](C1)[C@@H](c1ccc(Br)cc1)[C@@H]2CO	·	·	·	–	·	·
Cc1cc(C)c2c(CC(=O)NC(C)C)coc2c1	–	–	–	-61	–	–
SMILES	HCV inh	Lassa entry inh	FMDV inh	HCMV inh	MARV entry inh	FBPA Giardia inh
COC(=O)[C@@]1(Cc2ccc(OC)cc2)[C@H]2c3cc(C(=O)N(C)C)n(Cc4ccc(Cl)c(C(F)(F)F)c4)c3C[C@H]2CN1C(=O)c1ccccc1	·	·	·	·	·	–
COCCCn1c(=N)c(C(=O)NCC2CCCO2)cc2c(=O)n3cc(C)ccc3nc21 (stereo unspecified)	·	–	–	–	–	·
COc1cc(C(=O)OCC(=O)c2c[nH]c3ccccc23)ccc1OCC(=O)N1CCOCC1	–	?	–	-64	–	–
COc1ccccc1-c1nccc(N2CCN(C)CC2)n1	·	·	–	·	·	–
CCOCCCNC(=O)c1c(NC(=O)c2cc(=O)c3cc(C)c(C)cc3o2)sc2c1CCC2	·	–	–	–	–	·
CCCN(CCC)S(=O)(=O)c1ccc(C(=O)Nc2cccc(-c3nc4ccccc4[nH]3)c2)cc1	·	?	?	-88	·	·
CCN(CC(O)COc1ccc(OCC(O)CN(CC)C2CCCCC2)cc1)C1CCCCC1 (stereo unspecified)	5µM	?	–	–	?	·
Nc1cccc(-c2nc3cc(S(=O)(=O)c4ccc5oc(-c6cccc(N)c6)nc5c4)ccc3o2)c1	–	?	–	-83	?	–
COc1ccccc1NC(=O)N1CCN(c2ccc(F)cc2)CC1	–	–	–	–	–	–
CCc1nc(NC(C)C)c2oc3ccccc3c2n1	–	–	–	–	–	–
COc1ccccc1C1CN(CCNC(=O)c2cscn2)Cc2ccccc2O1 (stereo unspecified)	·	·	–	·	·	·
Cc1[nH]c2ccccc2c1/C=N/NC(N)=S	–	–	–	–	?	–
CN1C[C@H](C(=O)N[C@]2(C)O[C@@]3(O)[C@@H]4CCCN4C(=O)[C@H](Cc4ccccc4)N3C2=O)C[C@@H]2c3cccc4[nH]cc(c34)C[C@H]21	·	?	·	·	1.12µM	·
COc1ccc(-c2sc3ccc(OC)cc3c2-c2ccc(O)cc2)cc1	8.91µM	·	?	?	·	·
CC(=NNc1cc(C)c2ccccc2n1)c1ccccn1	·	·	·	-98	·	·
FC(F)(F)c1cccc(NC(=S)NCc2ccccc2)c1	–	?	–	-72.6	–	–
CN1C(=O)Cc2cc(S(=O)(=O)CCC(=O)Nc3ccc(Cl)c(C(F)(F)F)c3)ccc21	·	–	–	?	·	·
COc1cc(CNc2ccc3[nH]c(=O)[nH]c3c2)cc(Cl)c1OCc1ccccc1F	·	–	?	?	?	·
CCN(CC)c1ccc(C2C(C(N)=O)=C(C)Nc3nc(SCc4ccccc4Cl)nn32)cc1 (stereo unspecified)	·	?	–	?	?	·
C=CCCC[C@@H]1OC(=O)CNC(=O)C([C@@H](C)CC)NC(=O)[C@@H]2CCCN2C(=O)C([C@@H](C)CC)OC(=O)[C@H](Cc2ccccc2)N(C)C(=O)[C@H](C(C)C)NC(=O)C1(C)C (stereo partly specified)	·	·	–	-72.9	·	·
COC(=O)C1=C(C)N(Cc2ccccc2)C(=NCc2ccc(OC)cc2)N[C@H]1c1cccc(F)c1	–	·	?	?	·	–
Nc1cc(=O)[nH]c(SCC(=O)N2CCN(S(=O)(=O)c3ccc4ccccc4c3)CC2)n1	–	–	–	–	?	–
CCN(CC(O)COCc1ccc(Cl)cc1)C1CCCCC1 (stereo unspecified)	?	–	–	–	?	–
C=C1C2CC[C@]3(CCC4[C@@]5(C)CCC[C@@]4(CN(CCO)C5)[C@@H]3C2)[C@@H]1O (stereo partly specified)	·	·	–	·	·	–
O=C(O)CCCc1ccc(N(CCCl)CCCl)cc1	–[8.37 µM]	–	–	–	3.16µM!	–
